Drawing on PubChem BioAssay, this text covers composite z-score for 36 molecules.

Chain of Torsin-1A-interacting protein 2 (Homo sapiens) (Q8NFQ8 whole entry, looked up): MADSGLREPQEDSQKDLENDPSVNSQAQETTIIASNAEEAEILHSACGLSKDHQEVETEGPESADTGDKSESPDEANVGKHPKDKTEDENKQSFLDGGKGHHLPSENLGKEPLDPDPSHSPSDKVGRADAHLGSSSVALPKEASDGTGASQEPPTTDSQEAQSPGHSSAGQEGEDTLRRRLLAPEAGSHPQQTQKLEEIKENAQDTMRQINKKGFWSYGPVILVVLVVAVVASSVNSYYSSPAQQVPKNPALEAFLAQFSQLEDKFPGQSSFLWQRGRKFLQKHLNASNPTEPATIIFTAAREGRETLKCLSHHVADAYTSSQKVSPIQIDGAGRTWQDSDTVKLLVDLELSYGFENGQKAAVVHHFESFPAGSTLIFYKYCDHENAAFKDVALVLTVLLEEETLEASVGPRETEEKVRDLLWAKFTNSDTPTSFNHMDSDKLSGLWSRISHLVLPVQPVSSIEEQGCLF

The assay concerns the target Torsin-1A-interacting protein 2 (Homo sapiens) (UniProt Q8NFQ8). The assay can be described thus: LULL1 binders on small-molecule microarray, primary screen, cell lysate, human LULL1 lysate, 635/667 nm fluorescence (AID 1092).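 Further: probe is lysate of COS7 cells overexpressing human LULL1; score merges per-feature 667 nm fluorescence with signal-to-noise.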 Conditions: hLULL1 lysate binding, 635 nm fluorescence, higher = more signal.
Turning to `CO[C@H]1COC(=O)CC=C[C@H](C)[C@@H](OC)COC(=O)[C@@H](C)NC(=O)CC=C[C@@H]1C`, the composite z-score was -1.92.
Then `CCOC(=O)[C@H](Cc1ccccc1)NC(=O)OC1CC(CCC2CC(CC)=NO2)OC2(CCCC(COC(=O)NCCC(C)C)O2)C1` (stereo partly specified), with 1.44; and `CC(C)CON=C1C[C@@H](O)[C@@H](O)[C@@H]2[C@@H]3C(=O)N(c4ccc(F)cc4F)C(=O)[C@@H]3CC[C@H]12`, with 1.63; and `CC(C)(C)N1C(=O)[C@H]2[C@H]3[C@H](O)[C@H](O)CC(=NO[C@@H]4O[C@H](CO)[C@@H](O)[C@H](O)[C@H]4O)[C@H]3CC[C@H]2C1=O`, with 0.959.
Then `COC(=O)C=CCCc1coc(C=CCNC(=O)OC)n1`, with 0.254; and `Cc1ccc(S(=O)(=O)OC[C@H]2CN3[C@H](c4ccc(Br)cc4)[C@@H](C)CC[C@H]3C(=O)O2)cc1`, with 1.3.
Next, `CO[C@@H]1COC(=O)[C@@H](C)NC(=O)CC=C[C@@H](C)[C@H](NS(=O)(=O)c2ccc(C)cc2)COC(=O)[C@H](C)NC(=O)CC=C[C@H]1C`: 0.537.
With `COC(=O)[C@H](C)NC(=O)CCC1CC(OC(=O)NCc2ccc3c(c2)OCO3)CC2(CCCC(COC(=O)NCC3CCCCC3)O2)O1` (stereo partly specified), the composite z-score was found to be 2.28.
`C#CCCCON=C1C[C@@H](O)[C@@H](O)[C@@H]2[C@@H]3C(=O)N(C(C)(C)C)C(=O)[C@@H]3CC[C@H]12` showed a composite z-score of -0.0077.
`CCOC(=O)NN=C1C[C@@H](O)[C@@H](O)[C@@H]2[C@@H]3C(=O)N(C(C)(C)C)C(=O)[C@@H]3CC[C@H]12` had a composite z-score of -0.3.
Next, `C[C@H]1COC(=O)[C@@H]2CCCN2C(=O)[C@@H](C)COC(=O)[C@H](Cc2ccccc2)NC1=O`: 1.24.
In the case of `CCOC(=O)NN=C1C[C@@H](O)[C@@H](O)[C@@H]2[C@@H]3C(=O)N(c4cccc(Oc5ccccc5)c4)C(=O)[C@@H]3CC[C@H]12`, the composite z-score is 0.0068.
Then `CCOC(=O)C1=NO[C@@]2(C=C(Br)C3(OCCCO3)[C@H]3O[C@H]32)C1`, with 0.0603.
Molecule `CO[C@@H]1COC(=O)[C@H](CCSC)NC(=O)CC=C[C@@H](C)COC(=O)CCC[C@H]1C` came in with a composite z-score of -0.86.
The molecule `CCOC(=O)[C@H](Cc1ccccc1)NC(=O)CCC1CC(OC(=O)NCc2cccc3ccccc23)CC2(CCCC(COC(=O)NCCC(C)C)O2)O1` (stereo partly specified) registered a composite z-score of 0.284.
Next, `CC[C@@H](c1ccccc1)n1c(=O)n2n(c1=O)[C@H]1[C@H](O)[C@@H]3O[C@@H]3C(=O)[C@H]1CC2`: 0.396; `CCc1cc2c(nc1CC)CCN(CCC(C)=NO[C@H](C)c1cn([C@H](CO)Cc3ccccc3)nn1)C2`: 0.461.
Next, `CCOC(=O)[C@H](CC(C)C)NC(=O)CCC1CC(OC(=O)NCc2ccc3c(c2)OCO3)CC2(CCCC(COC(=O)NCC(c3ccccc3)c3ccccc3)O2)O1` (stereo partly specified): 1.6; `CCOC(=O)CCN1C(=O)[C@H]2[C@H]3[C@H](O)[C@H](O)CC(=NOCC(C)C)[C@H]3CC[C@H]2C1=O`: 0.22; `O=C1[C@H]2[C@H]3[C@H](O)[C@H](O)CC(=NOCc4ccccc4)[C@@H]3CC[C@H]2C(=O)N1C[C@@H]1CCCO1`: 0.292.
Molecule `CCOC(=O)[C@H](CC(C)C)NC(=O)CCC1CC(OC(=O)NCc2cccc3ccccc23)CC2(CCCC(COC(=O)NCC3CCCCC3)O2)O1` (stereo partly specified) displayed a composite z-score of 1.11.
Next, `CC(C)=CCCC(C)=CCON=C1C[C@@H](O)[C@@H](O)[C@@H]2[C@@H]3C(=O)N(c4cccc(Oc5ccccc5)c4)C(=O)[C@@H]3CC[C@@H]12`: 1.15; `O=C1[C@H]2[C@H]3[C@H](O)[C@H](O)CC(=NOC[C@@H](O)COCc4ccco4)[C@H]3CC[C@H]2C(=O)N1c1ccc(F)cc1F`: -0.701; `COc1ccc(O[C@@H]2[C@H](O)CO[C@H]2C=Cc2ccccc2)cc1`: 0.108.
Then `COC(=O)[C@@H]1CC[C@H](C)[C@@H](c2ccc(C)cc2)N1C(=O)c1ccc(C=NO[C@@H]2O[C@H](COC(C)=O)[C@@H](OC(C)=O)[C@H](OC(C)=O)[C@H]2OC(C)=O)cc1`, with 0.475; and `CO[C@H]1COC(=O)[C@H](C)NC(=O)[C@@H](C)COC(=O)[C@H]2CCCN2C(=O)CC=C[C@H]1C`, with -0.412; and `CC(C)=CCCC(C)=CCON=C1C[C@@H](O)[C@@H](O)[C@@H]2[C@@H]3C(=O)N(c4ccc(F)cc4F)C(=O)[C@@H]3CC[C@H]12`, with 2.05.
For the molecule `COc1cc(O)c(C(=O)C=Cc2ccc3c(c2)OCO3)c(OC)c1`, the composite z-score was -0.862.
Regarding `COc1ccc(O[C@H]2C=C[C@@H](c3ccccc3)O[C@@H]2CON=C2[C@H]3CCn4c(=O)n(-c5ccccc5)c(=O)n4[C@H]3[C@H](O)[C@@H]3O[C@H]23)cc1`, the composite z-score turned out to be 0.86.
Then `COc1ccc(COC(=O)NN=C2C[C@@H](O)[C@@H](O)[C@@H]3[C@@H]4C(=O)N(Cc5ccccc5)C(=O)[C@@H]4CC[C@H]23)cc1`, with 0.739; and `CO[C@H]1COC(=O)[C@@H](C)COC(=O)[C@@H](OCc2ccccc2)C=C[C@@H]1C`, with -0.424; and `COc1ccc(O[C@H]2C=C[C@@H](c3ccccc3)O[C@@H]2CON=C(C)CCN2CCc3nc(-c4ccccc4)c(-c4ccccc4)cc3C2)cc1`, with 0.607.
Molecule `CCN1C(=O)[C@H]2[C@H]3[C@H](O)[C@H](O)CC(=O)[C@H]3CC[C@H]2C1=O` showed a composite z-score of 0.718.
Next, `CCCNC(=O)OC[C@H]1O[C@H](CCON=C(C)C)C=C[C@@H]1Oc1ccc(OC)cc1`: 0.876.
Next, `CCOC(=O)NN=C1C[C@@H](O)[C@@H](O)[C@@H]2[C@@H]3C(=O)N(c4ccc(F)cc4F)C(=O)[C@@H]3CC[C@@H]12`: 0.0129.
`C[n+]1ccc(-c2ccc(CO)cc2)cc1` registered a composite z-score of -0.202.
